Results from PubChem BioAssay (NCATS).
Records with an inconclusive call do not appear. Active and inactive are the calls of the source. Calls come from the whole dose curve; as a rule, active = well fitted inhibition curve with a large enough effect; inconclusive = small, poorly fitted or top-dose-only effect; inactive = flat fitted curve, though single readings scatter.

Assays:
[1] = system: PC15; assay: qHTS profiling for inhibitors of Plasmodium falciparum proliferation (AID 504749); details: P. falciparum in erythrocytes, SYBR Green DNA, 72 h; series mostly up to 28.7 µM
Method in brief: (§1)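 P. falciparum-infected erythrocytes (0.3% parasitemia, 2.5% hematocrit final) were exposed to compounds for 72 h at 37 C in 5% CO2, then lysed with SYBR Green buffer overnight at room temperature; parasite DNA fluorescence was normalized to artemisinin and DMSO controls.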

[2] = system: PC26; assay: as above; details: P. falciparum in erythrocytes, SYBR Green DNA, 72 h; series mostly up to 28.7 µM
Method in brief: as §1

[3] = system: PC49; assay: as above; details: P. falciparum in erythrocytes, SYBR Green DNA, 72 h; series mostly up to 28.7 µM
Method in brief: as §1

[4] = system: SC27B; assay: as above; details: P. falciparum in erythrocytes, SYBR Green DNA, 72 h; series mostly up to 28.7 µM
Method in brief: as §1

[5] = system: TAB109; assay: as above; details: P. falciparum in erythrocytes, SYBR Green DNA, 72 h; series mostly up to 28.7 µM
Method in brief: as §1

[6] = system: TAB165; assay: as above; details: P. falciparum in erythrocytes, SYBR Green DNA, 72 h; series mostly up to 28.7 µM
Method in brief: as §1

[7] = system: W2; assay: as above; details: P. falciparum in erythrocytes, SYBR Green DNA, 72 h; series mostly up to 28.7 µM
Method in brief: as §1

[8] = system: CRL-7250; assay: Cytotoxic Profiling of Annotated Libraries Using Quantitative High-Throughput Screening (AID 1296008); details: Five cell lines viability, CellTiter-Glo ATP luminescence, 48-72 h; max response: stronger effect = lower value; for max response: % is set by controls: 0 for no effect and ±100 for the full control effect
Method in brief: (§2)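 Compounds were pin-transferred onto cells and incubated 48 or 72 hr at 37 degree Celsius, 95% humidity. CellTiter-Glo was added, plates sat 10 min at room temperature, then ATP-coupled luminescence was imaged as the viability read-out.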

[9] = system: KB-3-1; assay: as above; details: Five cell lines viability, CellTiter-Glo ATP luminescence, 48-72 h; max response: stronger effect = lower value
Method in brief: as §2

[10] = system: NIH3T3; assay: as above; details: Five cell lines viability, CellTiter-Glo ATP luminescence, 48-72 h; max response: stronger effect = lower value
Method in brief: as §2

[11] = system: MCC-13; assay: qHTS assay to identify novel small-molecules to repurpose for Merkel cell carcinoma treatment (AID 1296009); details: MCC and control cell lines, CellTiter-Glo viability, 72 h; series mostly up to 46 µM
Method in brief: (§3)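 Cells exposed to NPC (8-point) and MIPE (11-point) compound dilutions for 72 hr at 37 degree celsius; viability read by CellTiter-Glo luminescence, normalized to no-cell and DMSO in-plate controls.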

[12] = system: MCC-26; assay: as above; details: MCC and control cell lines, CellTiter-Glo viability, 72 h; series mostly up to 46 µM
Method in brief: as §3

[13] = system: MKL-1; assay: as above; details: MCC and control cell lines, CellTiter-Glo viability, 72 h; series mostly up to 46 µM
Method in brief: as §3

[14] = system: P94_40; assay: qHTS profiling for inhibitors of Plasmodium falciparum proliferation (AID 504749); details: P. falciparum in erythrocytes, SYBR Green DNA, 72 h; series mostly up to 28.7 µM
Method in brief: as §1

[15] = system: PAD; assay: as above; details: P. falciparum in erythrocytes, SYBR Green DNA, 72 h; series mostly up to 28.7 µM
Method in brief: as §1

[16] = system: TAB113; assay: as above; details: P. falciparum in erythrocytes, SYBR Green DNA, 72 h; series mostly up to 28.7 µM
Method in brief: as §1

[17] = system: HEK293; assay: Cytotoxic Profiling of Annotated Libraries Using Quantitative High-Throughput Screening (AID 1296008); details: Five cell lines viability, CellTiter-Glo ATP luminescence, 48-72 h; max response: stronger effect = lower value; for max response: % is set by controls: 0 for no effect and ±100 for the full control effect
Method in brief: as §2

[18] = system: HaCat; assay: as above; details: Five cell lines viability, CellTiter-Glo ATP luminescence, 48-72 h; max response: stronger effect = lower value
Method in brief: as §2

[19] = system: HACAT; assay: qHTS assay to identify novel small-molecules to repurpose for Merkel cell carcinoma treatment (AID 1296009); details: MCC and control cell lines, CellTiter-Glo viability, 72 h; at 44.8 µM (top of the series) unless noted
Method in brief: as §3
Note: nearly all actives have a fitted effect of over 60% in size.
Potency is the fitted concentration of half-maximal effect.

CC(=O)OCC(=O)[C@@]1(OC(C)=O)[C@@H](C)C[C@H]2[C@@H]3C[C@H](F)C4=CC(=O)C=C[C@]4(C)[C@@]3(F)[C@@H](O)C[C@@]21C
inactive: Potency [1] | Potency [2] | Potency [3] | Potency [4] | Potency [5] | Potency [6] | outcome [8] | max response [9] 6.89% | max response [10] -5% | Potency [11] | Potency [12] | Potency [13]
active: Potency [7] 6.01 µM

COc1c(C)c2c(c(O)c1C/C=C(\C)CCC(=O)O)C(=O)OC2
inactive: Potency [1] | Potency [3] | max response [9] -17.8%
active: Potency [14] 3.16 µM | Potency [15] 3.16 µM | Potency [4] 2.24 µM | Potency [5] 2.82 µM | Potency [16] 3.98 µM | Potency [6] 1.58 µM | Potency [7] 2.56 µM | Potency [17] 0.944 µM | Potency [10] 1.68 µM

CN(C)/N=N/c1nc[nH]c1C(N)=O
inactive: Potency [14] | Potency [15] | Potency [1] | Potency [2] | Potency [3] | Potency [4] | Potency [5] | Potency [16] | Potency [6] | Potency [7] | max response [9] -8.2% | Potency [11] | Potency [12] | Potency [13]

CC(=O)Nc1c(I)cc(I)c(C(=O)O)c1I
inactive: Potency [14] | Potency [15] | Potency [1] | Potency [2] | Potency [3] | Potency [4] | Potency [5] | Potency [16] | Potency [6] | Potency [7] | max response [18] 4.29% | max response [9] -17.1% | outcome [10] | Potency [11] | Potency [13]

Oc1c(I)cc(Cl)c2cccnc12
active: Potency [14] 12.6 µM | Potency [5] 12.6 µM | Potency [6] 12.6 µM
inactive: Potency [1] | Potency [2] | Potency [3] | Potency [7] | outcome [18] | max response [9] -8.86% | outcome [19]

CCCCCCc1ccc(O)cc1O
inactive: Potency [14] | Potency [15] | Potency [1] | Potency [2] | Potency [3] | Potency [4] | Potency [5] | Potency [16] | Potency [6] | Potency [7] | max response [9] 0.129% | max response [10] 4.72% | Potency [11] | Potency [13]

CCCCOc1cc(C(=O)NCCN(CC)CC)c2ccccc2n1
inactive: Potency [14] | Potency [15] | Potency [1] | Potency [2] | Potency [3] | Potency [4] | Potency [5] | Potency [16] | Potency [6] | max response [18] 2.41% | max response [9] 0.155% | Potency [11] | Potency [12] | Potency [13]

COc1cc2c(cc1OC)C(=O)C(CC1CCN(Cc3ccccc3)CC1)C2 (configuration not stated)
inactive: Potency [14] | Potency [15] | Potency [1] | Potency [2] | Potency [3] | Potency [4] | Potency [5] | Potency [16] | max response [9] 1.75% | max response [10] -17.7% | Potency [11] | Potency [12] | Potency [13]

CC(C)C[C@H]1C(=O)N2CCC[C@H]2[C@]2(O)O[C@](NC(=O)[C@@H]3C=C4c5cccc6[nH]c(Br)c(c56)C[C@H]4N(C)C3)(C(C)C)C(=O)N12
inactive: max response [9] 3.47%

CC(C)N=C(N)/N=C(\N)Nc1ccc(Cl)cc1
inactive: Potency [16] | max response [18] 0.505% | max response [9] -14.7% | Potency [11] | Potency [12] | Potency [13]
active: Potency [1] 0.708 µM | Potency [2] 1.61 µM | Potency [7] 1.28 µM

CC/C(=C(/CC)c1ccc(O)cc1)c1ccc(O)cc1
inactive: Potency [15] | Potency [2] | Potency [3] | Potency [5] | max response [9] -22.7% | max response [10] -25.4% | Potency [11] | Potency [13]

Oc1ccc(Cl)cc1Sc1cc(Cl)ccc1O
active: Potency [13] 21.1 µM
inactive: Potency [14] | Potency [15] | Potency [1] | Potency [2] | Potency [3] | Potency [5] | max response [18] 2% | max response [10] -21.9% | Potency [12]

CCN(CC)CCOC(=O)C(c1ccccc1)C1CCCCC1 (configuration not stated)
active: Potency [7] 7.57 µM
inactive: Potency [14] | Potency [3] | Potency [4] | Potency [5] | Potency [6] | outcome [18] | max response [9] -2.77% | outcome [19] | Potency [11] | Potency [13]

CNCC[C@@H](Oc1ccccc1C)c1ccccc1
inactive: max response [18] 1.42% | max response [9] -7.4% | Potency [11] | Potency [12] | Potency [13]

Oc1c(I)cc(I)c2cccnc12
inactive: Potency [3] | Potency [4] | Potency [16] | outcome [18] | max response [9] -18.8% | outcome [19] | Potency [11] | Potency [12]
active: Potency [14] 11.2 µM | Potency [13] 18.8 µM

Cc1cccc(C)c1NC(=O)CN1CCN(CCCC(c2ccc(F)cc2)c2ccc(F)cc2)CC1
active: Potency [7] 4.55 µM
inactive: Potency [1] | Potency [3] | Potency [16] | max response [9] -1.23% | Potency [11] | Potency [12] | Potency [13]

NC(CO)(CO)CO
inactive: Potency [14] | Potency [15] | Potency [1] | Potency [2] | Potency [3] | Potency [4] | Potency [5] | Potency [16] | Potency [6] | Potency [7] | max response [9] 3.6% | max response [10] -20% | Potency [11] | Potency [12] | Potency [13]
